This is a sample that favours compounds with a hit; in the whole collection about 5.5% have one here.
uPA surface inh: blocks generation of uPA at the cell surface | AID 540303 | cell surface uPA generation assay, qHTS | Potency, µM (doses to about 38.3 µM), for the others: at the highest dose activity change, negative = inhibition, hits mostly inhibitors | 330,000 compounds, 0.31% hits; active = well fitted inhibition curve with a large enough effect; inconclusive = small, poorly fitted or top-dose-only effect; inactive = no such curve, though single readings can be large or run the other way; tested in mouse RAW 264.7 cells; also: % is scaled to controls: 0 for no effect and ±100 for the full control effect; nearly all actives have a fitted effect of over 55% in size
BCR signal inh: chronic active BCR signaling inhibition; ABC-DLBCL IkBa-CBG/CBR reporter, luminescence ratio, 4 h; Potency, µM (doses to about 46.1 µM), inactives show top-dose activity change, negative = inhibition, most hits filed as inhibitors; 340,000 compounds, 0.05% hits; AID 493014; active = well fitted inhibition curve with a large enough effect in the signal ratio, with a control signal flat, not every such curve was filed as active; inconclusive = small, poorly fitted or top-dose-only effect, or effect the other way, or a change in a side signal; the % refers to the signal ratio;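 also: plate controls were basal doxycycline-induced cells for no effect and cells given 10 µM MG132 for full effect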
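TMD8 ABC-DLBCL cells carrying doxycycline-inducible green luciferase fused to IkappaBalpha plus unfused red luciferase were exposed to compounds (up to 46 uM) for 4 hrs at 37C. Activity came from the overlap-corrected green/red luminescence ratio.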
Mito fusion act: blocks mitochondrial division or promotes mitochondrial fusion; S. cerevisiae fusion-defective mutant growth rescue, CellTiterGlo 48 h; Potency, µM (highest dose often 46.1 µM), for inactives: at the highest dose growth rescue (activation), usual class: activators; 320,000 compounds, 0.23% hits; also: % of control where 0% means no effect; nearly all actives have a fitted effect of over 45% in size
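Read-out: ATP-based luminescence (CellTiterGlo, 10 min ambient) reporting growth of fusion-defective ts yeast after 48 hours at 37C on glycerol/ethanol YPEG medium in the presence of compound.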
VP16 counter: Gal4-VP16 reporter inhibition counter-screen | Drosophila S2 Gal4-VP16 UAS-luciferase, luminescence, 20 h | Potency, µM (series often up to 53.6 µM), for inactives: at the top dose activity, negative = inhibition, most hits filed as inhibitors | 310,000 compounds, 3.5% hits;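 also: Gal4-VP16 expression switched on by copper sulfate through the metallothionein promoter; % is scaled to controls: 0 for no effect and ±100 for the full control effect; nearly all actives have a fitted effect of over 50% in size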
RORg inh: blocks mouse ROR gamma transcriptional activity. 310,000 compounds, 5.4% hits. Drosophila S2 Gal4-RORgamma UAS-luciferase reporter, 20 h. Potency, µM (doses to about 53.6 µM), for inactives: at the top dose activity change, negative = inhibition, usual class: inhibitors; also: % is scaled to controls: 0 for no effect and ±100 for the full control effect; nearly all actives have a fitted effect of over 60% in size
Target sequence (P51450 whole entry, looked up, the tested form may be a part): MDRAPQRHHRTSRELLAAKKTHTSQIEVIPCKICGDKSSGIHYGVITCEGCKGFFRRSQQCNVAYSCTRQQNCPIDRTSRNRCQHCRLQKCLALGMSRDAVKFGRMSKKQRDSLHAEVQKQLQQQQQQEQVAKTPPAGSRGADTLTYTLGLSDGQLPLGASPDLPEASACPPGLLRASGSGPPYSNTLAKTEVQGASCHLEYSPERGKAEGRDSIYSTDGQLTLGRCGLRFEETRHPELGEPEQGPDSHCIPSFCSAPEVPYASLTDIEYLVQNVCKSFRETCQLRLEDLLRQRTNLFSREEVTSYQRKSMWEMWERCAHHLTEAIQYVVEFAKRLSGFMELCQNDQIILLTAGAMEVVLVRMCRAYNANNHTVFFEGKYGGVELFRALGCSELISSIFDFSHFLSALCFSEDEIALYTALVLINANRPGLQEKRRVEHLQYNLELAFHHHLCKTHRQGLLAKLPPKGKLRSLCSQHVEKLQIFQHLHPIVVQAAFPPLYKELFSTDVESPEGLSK
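Schneider cells (Drosophila), stable Gal4 DBD–ROR gamma + UAS-luc; 1 hr cmpd preincubation; Cu2+ induction 700 uM final; 20 hr ambient; luminescence.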
Integrin act MD: activates integrin-mediated alleviation for muscular dystrophy | alpha7betagal myoblasts, beta-gal FDG fluorescence, 48 h | AID 624291 | 350,000 compounds, 0.064% hits | Potency, µM (highest dose often 38.3 µM), for the others: top-dose activation, actives largely listed as activators;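 also: 100% = response of the positive control SU9516; nearly all actives have a fitted effect of over 60% in size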
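alpha7betagal+/- myoblasts (passage 13, 250/well) treated 48 h at 37C with compounds at 1:260 dilution of DMSO stock. Lysed, then beta-galactosidase activity read as FDG fluorescence (ex 480/em 540) after 30 min, with pre-read for autofluorescence.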
The depositor's hits bear a star; ? = inconclusive; · = no result given; [ ] = remark or other dose. Unless noted, calls follow the shape of the dose curve; as a rule, active = well fitted curve in the direction sought with a large enough effect; inconclusive = small, poorly fitted or top-dose-only effect, or another doubt; inactive = no such curve, though single readings can be large; an effect the other way counts as inactive or inconclusive. Potency is read from the fitted curve at half-maximal effect.

SMILES	uPA surface inh	BCR signal inh	Mito fusion act	VP16 counter	RORg inh	Integrin act MD
COc1cccc(NC(=O)CN(C)C(=O)c2ccc(S(=O)(=O)Nc3ccccc3F)cc2)c1	-3%	?	-3%	·	·	7%
CC(C)OCCCn1c(=S)[nH]c2cc3c(cc2c1=O)OCO3	4%	12%	-9%	6.3µM*	4µM*	-7%
O=C(O)c1ccc2c(c1)C(=O)N([C@H](Cc1ccccc1)C(=O)O)C2=O	·	?	2%	-2%	1%	·
COc1ccc(NC(=S)NCc2cccs2)cc1	-3%	?	-12%	?	4µM*	5%
Cc1[nH]n(-c2ccccc2)c(=O)c1C(C[N+](=O)[O-])c1ccc(Br)cc1 (stereo not given)	-10%	14%	-3%	-26%	?	-34%
CCc1nc2ccccc2n1Cc1ccccc1F	0%	-1%	0%	-20%[10 µM]	10µM*	-8%
C=CCn1c(C)cc(C2=NNC(=NC(C)(C)C)SC2)c1C	-3%	?	0%	10µM*	11µM*	-6%
O=C1/C(=C\c2cccc([N+](=O)[O-])c2O)SC(=S)N1Cc1ccccc1	-15%	10%	-21%	16µM*	-63%	12%
O=C(/C=C/c1ccco1)NC(=S)Nc1ccc(Cl)cn1	-1%	?	0%	?	8.9µM*	-28%
c1ccc(-c2oc3ncnc(NCCCn4ccnc4)c3c2-c2ccccc2)cc1	4%	-14%	-1%	?	22µM*	-2%
COc1ccccc1N(CC(=O)Nc1ccc2c(c1)OCCO2)S(=O)(=O)c1ccc(C)cc1	-8%	?	-3%	10%	10%	-19%
CCOC(=O)C1(CCCc2ccccc2)CCN(Cc2cnc(C)s2)CC1	-4%	2%	0%	-2%	-2%	-22%
Cc1cnn(CCC(=O)NNC(=S)NCC(C)C)c1	0%	18µM*	-11%	3.2µM*	0.56µM*	14%
CC1=CC(=C2C(=O)c3ccccc3C2=O)C=C(C)N1C	-11%	?	-5%	-4%	-7%	2%
O=C(Cc1cccs1)NNC(=S)NCc1ccco1	1%	-2%	1%	-5%	14µM*	-21%
COC(=O)c1cccc2c1-c1ccccc1/C2=N/O	4%	?	20%	?	14µM*	20%
COc1ccc(/C=N/n2cnc3c([nH]c4ccc(C)cc43)c2=O)cc1CN1CCCC1	3%	15%	0%	?	?	-37%
COc1ccc(-n2ncc3c(NCC(C)C)ncnc32)cc1	-11%	?	21%	-1%	40%	-4%[1.53 µM]
c1cncc(-c2nc(N3CCCCCC3)c3ccccc3n2)c1	9%	-1%	-4%	?	11µM*	-16%
COc1ccc2c(C)nc(N/C(N)=N/S(=O)(=O)c3ccc(C)cc3)nc2c1	-11%	-1%	12%	-2%	-3%	?
S=c1[nH]nc(-c2cccnc2)n1-c1ccccc1	1%	2%	3%	?	7.9µM*	16%
COc1ccccc1CNS(=O)(=O)c1ccc(Br)s1	-8%	-1%	-1%	4%	20%	15%
Cc1ccc(OCC(=O)NCCc2nc3ccccc3[nH]2)c(C)c1	-4%	1%	0%	-6%	1%	-9%
CC(C)N(C(=O)NC(=O)Nc1ccccn1)S(C)(=O)=O	2%	6%	-3%	0%	-3%[10 µM]	33%
Cc1ccc(-c2nc(=S)c3c(n2Cc2ccco2)CCCC3)cc1	4%	4%	-3%	-10%	-29%	-30%
O=[N+]([O-])c1ccc(/C=C/c2ccc3cccc(O)c3n2)cc1	?	?	-20%	?	2.5µM*	-48%
